According to PubChem BioAssay:

Test: glutamate transport activators, MN-1 cells, MN-1 cell line (AID 1612);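 also: tested at 1 µM final; 0% = mean of DMSO vehicle wells on each plate; positive means more glutamate uptake than control and negative means less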
Conditions: MN-1 motor neuron cells, stronger effect = higher value

SMILES | glutamate uptake change
CC(=O)OCC(=O)[C@@]1(O)[C@H](C)CC2C3CCC4=CC(=O)C=C[C@]4(C)[C@@]3(F)[C@@H](O)C[C@@]21C (some centres not stated) | 20.3%
Nc1ccn(C2O[C@H](CO)[C@@H](O)[C@H]2O)c(=O)n1 (some centres not stated) | 6.93%
C=C(C)[C@H]1CC=C(C(=O)O)CC1 | -7.46%
NC(COCc1ccccc1)C(=O)O (configuration not stated) | 3.63%
CC1(C)C2CC[C@]3(C)C(C(=O)C=C4[C@H]5C[C@@](C)(C(=O)O)CC[C@]5(C)CC[C@]43C)[C@@]2(C)CC[C@@H]1O (some centres not stated) | -60.4%
CC1(C)C2CC[C@]3(C)C(C(=O)C=C4[C@@H]5C[C@@](C)(C(=O)O)CC[C@]5(C)CC[C@]43C)[C@@]2(C)CC[C@@H]1O (some centres not stated) | -84.4%
COc1ccc([C@@H]2CC(=O)c3c(O)cc(O[C@@H]4O[C@H](CO[C@H]5O[C@@H](C)[C@H](O)[C@@H](O)[C@H]5O)[C@@H](O)[C@H](O)[C@H]4O)cc3O2)cc1O | 7.48%
CC(=O)[C@@]1(O)CCC2C3C=C(Cl)C4=CC(=O)[C@@H]5CC5[C@]4(C)C3CC[C@@]21C (some centres not stated) | -5.81%
CC(C)(C)NC[C@@H](O)COc1nsnc1N1CCOCC1 | 14.7%
CC(C)CC(NC(=O)CCN)C(=O)O (configuration not stated) | 14.1%
CC[C@H](C)C(=O)O[C@H]1CCC=C2C=C[C@H](C)C(CCC3C[C@@H](O)CC(=O)O3)[C@H]21 (some centres not stated) | 12.1%
NC[C@H]1O[C@H](O[C@H]2C(O[C@@H]3O[C@H](CO)[C@@H](O)[C@H]3O)[C@@H](O)[C@H](N)C[C@@H]2N)[C@H](N)[C@@H](O)[C@@H]1O (some centres not stated) | -16.8%
CC1=C2C(=CO[C@H](C)[C@H]2C)C(=O)C(C(=O)O)=C1O | 33.3%
CC(=O)Oc1ccc2c(c1)CCC1C2CC[C@@]2(C)C1CC[C@@H]2OC(C)=O (some centres not stated) | -3%
C1CCN2C[C@H]3C[C@H](CN4CCCC[C@@H]34)[C@H]2C1 | 8.14%
CC1CCC2(OC1)OC1CC3C4CC[C@H]5C[C@@H](O)CC[C@]5(C)C4CC(=O)[C@]3(C)C1C2C (some centres not stated) | 2.67%
CCCC(=O)Nc1ncnc2c1ncn2C1O[C@@H]2COP(=O)(O)O[C@H]2[C@H]1OC(=O)CCC (some centres not stated) | 4.01%
CC(=O)O[C@@H]1CC2C(C)(C)C(=O)C=C[C@]2(C)C2CC[C@@]3(C)[C@H](c4ccoc4)OC(=O)[C@H]4O[C@]43[C@@]21C (some centres not stated) | -11.6%
CC(=O)N[C@@H]1[C@@H](C(O)[C@H](O)CO)O[C@](O)(C(=O)O)C[C@@H]1O (some centres not stated) | 11.8%
CC(C)Oc1ccc2c(=O)cc(-c3ccccc3)oc2c1 | -13.2%
COc1ccc(-c2cc(=O)c3c(O)cc(O[C@@H]4O[C@H](CO[C@H]5O[C@H](C)[C@@H](O)[C@H](O)[C@@H]5O)[C@@H](O)[C@H](O)[C@H]4O)cc3o2)cc1O | 6.61%
C[N+]1(C)C2CC(OC(=O)[C@@H](CO)c3ccccc3)CC1C1OC12 (some centres not stated) | -7.1%
COC1=CC(C)[C@@H]2C[C@H]3OC(=O)C[C@H]4C(C)=C(OC)C(=O)C([C@@]34C)[C@@]2(C)C1=O (some centres not stated) | 12.8%
NC(Cc1ccc(F)cc1)C(=O)O (configuration not stated) | 15.5%
COC(=O)C(N)CS (configuration not stated) | 10.6%

Test: GFP-Q80 aggregate reduction, neuronal-like cells, cell-based, NGF-treated PC12, GFPQ80 (AID 1614);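 also: lower means fewer inclusions and 0 means no inclusions at all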
Conditions: PC12 NGF-treated GFP-polyQ80 inclusion reduction

SMILES | inclusion score
CC(=O)OCC(=O)[C@@]1(O)[C@H](C)CC2C3CCC4=CC(=O)C=C[C@]4(C)[C@@]3(F)[C@@H](O)C[C@@]21C (some centres not stated) | 2
Nc1ccn(C2O[C@H](CO)[C@@H](O)[C@H]2O)c(=O)n1 (some centres not stated) | 2
C=C(C)[C@H]1CC=C(C(=O)O)CC1 | 2
NC(COCc1ccccc1)C(=O)O (configuration not stated) | 2
CC1(C)C2CC[C@]3(C)C(C(=O)C=C4[C@H]5C[C@@](C)(C(=O)O)CC[C@]5(C)CC[C@]43C)[C@@]2(C)CC[C@@H]1O (some centres not stated) | 2
COc1ccc([C@@H]2CC(=O)c3c(O)cc(O[C@@H]4O[C@H](CO[C@H]5O[C@@H](C)[C@H](O)[C@@H](O)[C@H]5O)[C@@H](O)[C@H](O)[C@H]4O)cc3O2)cc1O | 2
CC(=O)[C@@]1(O)CCC2C3C=C(Cl)C4=CC(=O)[C@@H]5CC5[C@]4(C)C3CC[C@@]21C (some centres not stated) | 2
CC(C)(C)NC[C@@H](O)COc1nsnc1N1CCOCC1 | 2
CC(C)CC(NC(=O)CCN)C(=O)O (configuration not stated) | 2
NC[C@H]1O[C@H](O[C@H]2C(O[C@@H]3O[C@H](CO)[C@@H](O)[C@H]3O)[C@@H](O)[C@H](N)C[C@@H]2N)[C@H](N)[C@@H](O)[C@@H]1O (some centres not stated) | 2
CC1=C2C(=CO[C@H](C)[C@H]2C)C(=O)C(C(=O)O)=C1O | 2
C1CCN2C[C@H]3C[C@H](CN4CCCC[C@@H]34)[C@H]2C1 | 2
CC1CCC2(OC1)OC1CC3C4CC[C@H]5C[C@@H](O)CC[C@]5(C)C4CC(=O)[C@]3(C)C1C2C (some centres not stated) | 2
CCCC(=O)Nc1ncnc2c1ncn2C1O[C@@H]2COP(=O)(O)O[C@H]2[C@H]1OC(=O)CCC (some centres not stated) | 2
CC(=O)O[C@@H]1CC2C(C)(C)C(=O)C=C[C@]2(C)C2CC[C@@]3(C)[C@H](c4ccoc4)OC(=O)[C@H]4O[C@]43[C@@]21C (some centres not stated) | 2
CC(=O)N[C@@H]1[C@@H](C(O)[C@H](O)CO)O[C@](O)(C(=O)O)C[C@@H]1O (some centres not stated) | 2
CC(C)Oc1ccc2c(=O)cc(-c3ccccc3)oc2c1 | 2
COc1ccc(-c2cc(=O)c3c(O)cc(O[C@@H]4O[C@H](CO[C@H]5O[C@H](C)[C@@H](O)[C@H](O)[C@@H]5O)[C@@H](O)[C@H](O)[C@H]4O)cc3o2)cc1O | 2
C[N+]1(C)C2CC(OC(=O)[C@@H](CO)c3ccccc3)CC1C1OC12 (some centres not stated) | 2
COC1=CC(C)[C@@H]2C[C@H]3OC(=O)C[C@H]4C(C)=C(OC)C(=O)C([C@@]34C)[C@@]2(C)C1=O (some centres not stated) | 2
NC(Cc1ccc(F)cc1)C(=O)O (configuration not stated) | 2
COC(=O)C(N)CS (configuration not stated) | 2
